Pf growth 48h = inhibits P. falciparum growth in the first generation, 48 h. hit rate 5.9% among 310,000. Potency, µM (series often up to 28.7 µM), without a hit: top-dose activity change, negative = inhibition, hits mostly inhibitors. P. falciparum luciferase growth in erythrocytes, 48 h; note: potency is the fitted concentration of half-maximal effect; % is set by controls: 0 for no effect and ±100 for the full control effect
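Luminescence readout; reporter = integrated firefly luciferase in P. falciparum. RBC culture at 2% hematocrit, 0.1% parasitemia final, 37 C/5% CO2; decreased signal taken as growth inhibition.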
LmPK inhibitor = inhibitors of Leishmania mexicana pyruvate kinase | hit rate 0.37% among 290,000 | Potency, µM (titrated, usually from 57.5 µM), for the others: at the top dose activity change, negative = inhibition, most hits filed as inhibitors | purified LmPK, Kinase-Glo ATP luminescence, 1 h | Q27686; note: potency is the fitted concentration of half-maximal effect; % is set by controls: 0 for no effect and ±100 for the full control effect
Target sequence (Q27686 whole entry, looked up): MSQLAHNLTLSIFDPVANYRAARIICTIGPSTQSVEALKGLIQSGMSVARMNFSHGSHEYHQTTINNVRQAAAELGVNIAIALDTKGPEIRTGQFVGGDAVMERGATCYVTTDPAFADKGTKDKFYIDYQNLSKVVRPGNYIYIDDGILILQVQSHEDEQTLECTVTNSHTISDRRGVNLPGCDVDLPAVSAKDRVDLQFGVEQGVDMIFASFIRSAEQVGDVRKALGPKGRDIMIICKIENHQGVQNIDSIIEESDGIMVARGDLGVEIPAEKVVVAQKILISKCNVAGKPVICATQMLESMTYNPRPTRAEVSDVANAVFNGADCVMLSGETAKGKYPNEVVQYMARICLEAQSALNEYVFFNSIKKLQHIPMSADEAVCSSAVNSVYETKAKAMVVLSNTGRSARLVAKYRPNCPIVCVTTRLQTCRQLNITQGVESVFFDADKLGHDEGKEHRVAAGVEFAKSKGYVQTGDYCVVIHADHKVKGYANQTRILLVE
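Purified LmPK (0.1 nM) with 0.5 mM PEP and 0.1 mM ADP in imidazole buffer pH 7.2 with MgCl2/KCl, 1 h at room temperature. ATP formed was read by luciferase luminescence and normalized to no-enzyme and uninhibited controls.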
Pf growth 96h = P. falciparum growth inhibition at 96 hours; Potency, µM (titrated, usually from 28.7 µM), inactives show top-dose activity change, negative = inhibition, actives largely listed as inhibitors; AID 504834; hit rate 6.9% among 320,000; P. falciparum luciferase reporter growth, 96 h; note: potency is the fitted concentration of half-maximal effect; % is set by controls: 0 for no effect and ±100 for the full control effect
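Parasite growth measured via integrated firefly luciferase reporter in P. falciparum. Infected erythrocytes at 2% hematocrit, 0.05% parasitemia final were treated 96 hours at 37 C under 5% CO2, and luminescence was read.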
Cycloheximide cs = counter-screen hit for Shiga toxin inhibitors, cycloheximide | cell reporter, cycloheximide protein synthesis inhibition counterscreen | max response, % | hit rate 12% among 300,000 | AID 2314; in the data active = max response mostly above about 13%, no sharp cut-off; inactive = mostly below about 14%; note: read at 38.3 µM for the half of the compounds with a filed dose; 0% is about no effect
Shiga inhibitor = Shiga toxin inhibition. Vero cells, Shiga toxin protein synthesis inhibition reporter. inhibition, % at 38.7 µM. hit rate 9.2% among 290,000. AID 2315; in the data active = inhibition mostly above about 28%, no sharp cut-off; inactive = mostly below about 43%; note: 0% is about no effect
* = called active by the depositor. Shown are actives, neighbours in structure and some others; about 22% of the full set was active somewhere. Unless noted, calls come from the whole dose curve; as a rule, active = well fitted inhibition curve with a large enough effect; inconclusive = small, poorly fitted or top-dose-only effect, or another doubt; inactive = no such curve, though single readings can be large or run the other way.

`Cc1ccc(-c2cc(N)n(-c3ccc(C)cc3)n2)cc1` gave Pf growth 48h 25%, LmPK inhibitor 1%, Pf growth 96h 89%, Cycloheximide cs 31* and Shiga inhibitor 57*.
Cc1ccccc1OCC(=O)Nc1ccccc1CO was read as Pf growth 48h 49%, LmPK inhibitor -3%, Pf growth 96h -13%, Cycloheximide cs 14 and Shiga inhibitor 78*.
CCN(CC)S(=O)(=O)c1ccc(N2CCOCC2)c(NC(=O)Cc2ccccc2)c1 was read as Pf growth 48h inconclusive, LmPK inhibitor -1%, Pf growth 96h inconclusive, Cycloheximide cs -4 and Shiga inhibitor -13.
For Cc1ccc2[nH]c(C)c(/C=N/Nc3nc4ccccc4s3)c2c1 the results were Pf growth 48h -43%, LmPK inhibitor 4%, Pf growth 96h inconclusive, Cycloheximide cs 51* and Shiga inhibitor 39.
For Cc1ccc(-n2c(SCC(=O)Nc3cccc(S(=O)(=O)NC4=NCCCCC4)c3)nc3ccccc3c2=O)cc1C the results were Pf growth 48h inconclusive, LmPK inhibitor -4%, Pf growth 96h inconclusive, Cycloheximide cs 1 and Shiga inhibitor -8.
Screening CN1CCN(c2nc(-c3ccncc3)nc3ccccc23)CC1 returned Pf growth 48h 9.3µM*, LmPK inhibitor 0%, Cycloheximide cs -5 and Shiga inhibitor -2.
`O=C1NCCN(Cc2ccc(Cl)c(F)c2)C1CC(=O)N1CCCO1` (stereo not drawn) gave Pf growth 48h -15%, LmPK inhibitor 0%, Pf growth 96h inconclusive, Cycloheximide cs 13* and Shiga inhibitor 38.
For O=C(O)c1nc(=O)[nH]c(=O)[nH]1 the results were Pf growth 48h -2% and Pf growth 96h 14%.
Screening CCNNC(=O)C(O)(Cc1ccccc1)Cc1ccccc1 returned Pf growth 48h 29%, LmPK inhibitor -2%, Pf growth 96h 37%, Cycloheximide cs -1 and Shiga inhibitor -1.
Nc1nc(SCc2ccccc2Cl)nc2nc3c(cc12)CCCC3 was read as Pf growth 48h inconclusive, LmPK inhibitor -4%, Pf growth 96h -17%, Cycloheximide cs 3 and Shiga inhibitor -3.
Screening O=C(CC1C(=O)NCCN1Cc1cccc(Oc2ccccc2)c1)NCc1cccnc1 (stereo not drawn) returned Pf growth 48h 2%, LmPK inhibitor 0%, Pf growth 96h inconclusive, Cycloheximide cs -3 and Shiga inhibitor -3.
`Cc1cc(C)n(-c2ccc(C(=O)Nc3nc4ccccc4s3)cc2)n1` gave Pf growth 48h 126%, LmPK inhibitor 1%, Pf growth 96h 280%, Cycloheximide cs 20* and Shiga inhibitor 26.
`Clc1ccc(-c2cc3ccccc3[nH]2)cc1` gave Pf growth 48h 167%, LmPK inhibitor 3%, Pf growth 96h 271%, Cycloheximide cs 62* and Shiga inhibitor 110*.
`CCCCCNC(=O)c1ccc2c(=O)n(CCCN3CCCC3=O)c(=S)[nH]c2c1` gave Pf growth 48h 5.9µM*, LmPK inhibitor -9%, Pf growth 96h 10µM*, Cycloheximide cs 16 and Shiga inhibitor -2.
Screening O=C(Nc1ccc2c(c1)OCO2)c1ccc(COc2ccc3c(c2)CCC3)o1 returned Pf growth 48h -21%, LmPK inhibitor -1%, Pf growth 96h -59%, Cycloheximide cs 43* and Shiga inhibitor 45*.
`Cc1ccc(NS(=O)(=O)c2c(C)[nH]c(=O)[nH]c2=O)cc1F` gave Pf growth 48h 13%, LmPK inhibitor 1%, Pf growth 96h inconclusive, Cycloheximide cs -1 and Shiga inhibitor -1.
For CCCOc1ncnc2c1[nH]c1ccccc12 the results were Pf growth 48h 68%, LmPK inhibitor 2%, Pf growth 96h 65%, Cycloheximide cs 42* and Shiga inhibitor 60.
Screening CCN(CC)CC1CCN(c2ncc3ncnc(Nc4ccc(F)c(Cl)c4)c3n2)CC1 returned Cycloheximide cs -17 and Shiga inhibitor -15.
Screening CCN(c1ccccc1)S(=O)(=O)c1ccc(Cl)c(C(=O)NCc2ccco2)c1 returned Pf growth 48h 5% and Pf growth 96h 10%.
`CCOC(=O)C1CCN(Cc2c(O)ccc3ccccc23)CC1` gave Pf growth 48h inconclusive, LmPK inhibitor 2%, Pf growth 96h 9.3µM*, Cycloheximide cs 9 and Shiga inhibitor -26.
For COc1ccc(CCN(C)Cc2cccc3ccccc23)cc1OC the results were Pf growth 48h inconclusive, LmPK inhibitor 4%, Pf growth 96h 6% and Cycloheximide cs 2.
`Cc1cc(N)n(-c2ccc([N+](=O)[O-])cc2)n1` gave Pf growth 48h 25%, LmPK inhibitor 4%, Pf growth 96h 18%, Cycloheximide cs 1 and Shiga inhibitor -12.
